The source of these data is ChEMBL document CHEMBL4513216, “Probing the Open Global Health Chemical Diversity Library for Multistage-Active Starting Points for Next-Generation Antimalarials” (ACS Infect Dis, 2020).

The whole screen tested about 65,000 compounds, of which about 2,100 (3.2%) showed an effect of 50% or more. The median lay at about -52%. The list comes from a sample in which strong results are over-represented; it also holds similar structures and randomly drawn compounds.

This experiment relates to Plasmodium falciparum. Put plainly: Screen against P. falciparum Asexual Blood Stage (ABS), at 5uM. It counts as functional, Dd2. The conditions noted are these: tested at 5 uM.
Consider `COCc1cn([C@@H]2c3ccccc3C3(CCNCC3)[C@H]2O)nn1`, for which the INHIBITION is on record as -24.9%.

Consider `CC(C)CN1C(=O)C2(CCN(CC3CCOCC3)C2)c2ccccc21` (centres undefined), for which the INHIBITION is 39.6%.

For `Clc1ccc2cccnc2c1CN1CCCCC1Cn1cncn1` (centres undefined), the INHIBITION was 48.2%.

In the case of `Cc1[nH]ncc1C(=O)N1CCCN(Cc2nccn2C(C)C)CC1`, the INHIBITION is recorded as 11.1%.

Regarding `CCc1cc(C(F)(F)F)n2nc(C3CCCN3C(=O)COC)cc2n1` (centres undefined), the INHIBITION was -17.9%.

Consider `CC1CCN(CCNC(=O)c2ccn(-c3ccc(F)cc3)n2)CC1`, for which the INHIBITION worked out at 60.9%.

On to `CCOCC1CCN(C(=O)Nc2ccc3c(c2)CCCN3C)C1` (centres undefined), for which the INHIBITION worked out at 58.9%.

In the case of `OCCCN1CCc2onc(C(c3ccccc3)c3ccccc3)c2C1`, the INHIBITION is on record as 49.4%.

In the case of `c1ccc(-c2nnc3n2CCN(Cc2ccc4c(c2)OCCO4)C3)cc1`, the INHIBITION stood at 58.5%.

Turning to `NC(=O)c1ccc(CN2C(=O)C3(CCNCC3)Nc3ccccc32)cc1`, the INHIBITION is -3.53%.

As for `COc1ccc2c(c1)OC1(CCN(Cc3ccc(F)cc3)CC1)CC2=O`, the INHIBITION is on record as -50.5%.

Consider `Cc1c(C(=O)NCC(C)C)nnn1-c1cccc2c1CCN(C)C2`, for which the INHIBITION stood at 26.2%.

Regarding `Cc1nn(C)c2c(NCc3ccc(F)cc3)nc(C3CC3)nc12`, the INHIBITION is 40.3%.

With `CC(C)CS(=O)(=O)Nc1ccc2c(c1)OCC(C)(C)C(=O)N2C`, the INHIBITION was -28.6%.

In the case of `COc1ccccc1CN1CC(OC)CN(C(=O)OCC(C)C)CC1=O` (centres undefined), the INHIBITION is reported as -40.4%.

In the case of `CCOC1COC2(CCN(C(=O)c3cccc(C)n3)CC2)C1` (centres undefined), the INHIBITION was -46%.

Consider `CN(C(=O)NCc1ccncc1)C1CCN(c2ccccc2)C1=O` (centres undefined), for which the INHIBITION is reported as -128%.

`CN1CCOC(CNCc2ccccc2OCc2ccccn2)C1` (centres undefined): the INHIBITION stood at 67.7%.

Regarding `Cc1cc(S(=O)(=O)N2CCC(N3CCC(O)C3)CC2)c(Cl)cc1Cl` (centres undefined), the INHIBITION was determined as 69.3%.

In the case of `Cc1ccc(S(=O)(=O)NCCc2cccnc2)cc1C`, the INHIBITION is -35.5%.

As to `CCN(CC)Cc1nc2c(o1)CN(S(=O)(=O)c1cccs1)C2`, the INHIBITION was -61.5%.

For the molecule `COc1ncc(CN2C[C@@H]3CC[C@@](O)(c4ccc(C)cn4)[C@@H]3C2)cn1`, the INHIBITION was -72.4%.

On to `Cc1nc(N)sc1C(=O)N[C@H]1CN(CCO)C[C@@H]1C1CC1`, for which the INHIBITION is given as -82.2%.

For `CC(C)(NCc1cccc(C(N)=O)c1)c1ccc2c(c1)OCO2`, the INHIBITION is given as 19.8%.

As for `O=C1COC2(CCN(CC3CC3)CC2)CN1c1ccsc1`, the INHIBITION was -43%.

As to `Cc1nn(C)c(C)c1C1CCCN1Cc1nc(C)c2ccccc2n1` (centres undefined), the INHIBITION came to -19.2%.

Regarding `CCc1ccc(S(=O)(=O)N2CCN(CCn3ccnc3)CC2)cc1`, the INHIBITION was -45.4%.

Consider `COc1ccc(-c2csc3c2c(N)nc(=O)n3CCCN(C)C)cc1`, for which the INHIBITION is on record as 54.2%.

For the molecule `CNC(=O)c1cn2cc(-c3cccc(Cl)c3)n(CC=C(C)C)c(=O)c2n1`, the INHIBITION came to 56.6%.

With `N#CCCN(CCC#N)Cc1ccc(Br)c2cccnc12`, the INHIBITION is recorded as -103.4%.

On to `CN1CCCC1CNC(=O)CCOc1ccc(Br)cc1` (centres undefined), for which the INHIBITION was determined as 62.6%.

Regarding `Cc1cccc(N2CC3(CCN(Cc4nccn4C)C3)CC2=O)c1` (centres undefined), the INHIBITION is reported as -54.9%.

On to `c1ccc(CN2CCC3(COCc4cnc(NCC5CC5)nc43)C2)cc1` (centres undefined), for which the INHIBITION is on record as 50.2%.

Turning to `CC(C)CCC(=O)NC(C)c1nnc2n1CCCCC2` (centres undefined), the INHIBITION is -147%.

With `CCC(N)c1ccccc1OCC(=O)N1CCCC1` (centres undefined), the INHIBITION worked out at 52.5%.

In the case of `Cc1cccc(CN2CCCC3(CCC(=O)N3CCN(C)C)CC2)n1` (centres undefined), the INHIBITION is given as 45.5%.

On to `O=C1CCCN1Cc1ncn2c1CN(C(=O)N1CCCC1)CCC2`, for which the INHIBITION was -29.5%.

Consider `O=C(c1cc(C2CC2)on1)N1CCCC(n2cncn2)C1` (centres undefined), for which the INHIBITION is recorded as -34.5%.

On to `Cc1ccc(CN2CC[C@H]3CO[C@H](CN(C)Cc4ccco4)[C@H]3C2)s1`, for which the INHIBITION is on record as 58.7%.

Consider `Cc1ccc(OCc2nnc(SCC3CCCN(C)C3)o2)cc1` (centres undefined), for which the INHIBITION is 29.8%.

As to `CC(C)(N)C(=O)N1CCC(c2nccnc2Oc2ccccc2F)CC1`, the INHIBITION is -4.82%.

For the molecule `COC1CCN(CCNC(=O)NC(C)c2cccc(Cl)c2)CC1` (centres undefined), the INHIBITION was 23.9%.

`O=C(NCC(F)F)c1ccc(S(=O)(=O)NCCc2ccncc2)cc1`: the INHIBITION is 16.5%.

`c1coc(COCc2ncn3c2CN(Cc2cccs2)CCC3)c1`: the INHIBITION is listed as -87%.

As for `O=C(NC1CCCC1)O[C@H]1COCCN(c2nc3ccccc3o2)C1`, the INHIBITION was -59.6%.

Take `O=C(Nc1nccs1)NC1CCN(Cc2ccccc2)C1` (centres undefined): the INHIBITION stood at -9.31%.

With `CNC(=O)C1(N2CCC[C@H]2C(=O)NC2CC2)CCCCC1`, the INHIBITION is -145%.

Regarding `O=C(NC[C@H]1OC[C@@H](N(CC2CC2)CC2CC2)[C@@H]1O)Nc1ccccc1`, the INHIBITION was 64.8%.

Regarding `Cn1cnc2c1C(COCC1CC1)CN(Cc1ccc3c(c1)OCO3)C2` (centres undefined), the INHIBITION was 41.1%.

Consider `Cn1cc(CN2C[C@@H]3COC[C@]3(COCC3CC3)C2)cn1`, for which the INHIBITION was -11.4%.

On to `CC(C)Nc1nc2c(c(N(C)C)n1)CCN(Cc1nccn1C)CC2`, for which the INHIBITION is 54.5%.

`CC1CCCN(CCNC(=O)c2scnc2Cl)C1` (centres undefined): the INHIBITION is given as -37.9%.

Consider `O=C(c1csc(-c2ccc(C(F)(F)F)cc2)n1)N1CCCNCC1`, for which the INHIBITION is reported as -4.67%.

For `CCCOc1ncccc1CNc1nnc(C)c(C)c1C#N`, the INHIBITION worked out at -121%.
